Measured potencies and affinities stand elsewhere.

The first experiment concerns Klebsiella pneumoniae. To be noted: Concentration 32 ug.mL-1; ASSAY_TEST Inhibition of Bacterial Growth; detection method Absorption (OD600); MEDIA CAMHB; plate type 384well; NBS; CORNING #3640; time 18 hr.
The Inhibition is the drop in the measured response relative to a control, in per cent. In the case of `COc1ccc2cc(C3C4=C(CC(C)(C)CC4=O)Oc4nc5c(c(N)c43)CCC5)c(Cl)nc2c1` (stereo not given), the Inhibition was 7.42%.

With `C#CCNc1nc(NCCCC2CCN(Cc3ccccc3)CC2)c(C#N)cc1C#N.Cl`, the Inhibition was -17.1%.

Consider `Cn1ccnc1C1c2ccc3cccnc3c2Oc2nc3c(c(N)c21)CCC3` (stereo not given), for which the Inhibition is 5.38%.

For `CCOC(=O)C1=C(C)NC(N)=C(C#N)C1c1ccc(OC)cc1` (stereo not given), the Inhibition is given as 13.36%.

Take `Cn1c(C(=O)N2CCOCC2)cc2cc(OCCCC3CCN(Cc4ccccc4)CC3)ccc21`: the Inhibition stood at 2.68%.

Turning to `CCOC(=O)c1cc2cc(OC)ccc2n1C`, the Inhibition is listed as -11.12%.

In the case of `Cc1ccccc1-c1c(C=N)c(N)nc2c1S(=O)(=O)OC2(C)C`, the Inhibition amounted to 10.81%.

As to `C#CCN(C)Cc1cc2cc(OCCC3CCN(Cc4ccccc4)CC3)ccc2n1C.Cl`, the Inhibition worked out at 16.32%.

`O=C(Cc1c[nH]c2ccccc12)NNCCc1ccccc1`: the Inhibition is reported as 0.81%.

With `COC(=O)C(=Cc1ccccc1)NC(=O)c1ccccc1`, the Inhibition is 12.18%.

Consider `NNC(=O)c1cc2ccccc2n1Cc1ccccc1`, for which the Inhibition is recorded as -14.14%.

In the case of `C#CCN(C)c1nc(Cl)c(C#N)c(-c2ccccc2)c1C#N`, the Inhibition is 7.31%.

With `COc1cc(C2C(C#N)=C(N)Oc3c2ccc2ccccc32)ccc1O` (stereo not given), the Inhibition was -1.93%.

Take `O=C(COc1ccc2ccccc2c1)NNCc1c[nH]c2ccccc12`: the Inhibition is listed as 9.52%.

`COc1ccc(C2C(C#N)=C(N)Oc3c2ccc2ccccc32)cc1` (stereo not given): the Inhibition turned out to be 9.52%.

On to `Nc1n[nH]c2c1C(c1ccccc1)CC(=O)N2` (stereo not given), for which the Inhibition came out at 23.2%.

Regarding `Cl.N#Cc1cc(C#N)c(N2CCCC2)nc1Cl`, the Inhibition is recorded as 14.18%.

Turning to `COc1nc(N)c(C#N)cc1C#N`, the Inhibition is recorded as 5.43%.

`O=C(NCc1ccccc1)c1cc2ccccc2[nH]1`: the Inhibition stood at 1.5%.

`COc1ccc(-c2cc(-c3ccccc3)c(C#N)c(N)n2)cc1`: the Inhibition is -4.32%.

`Cc1ccc2nc(Cl)c(/C=N/NCc3ccccc3)cc2c1`: the Inhibition is 7.66%.

Regarding `C#CCN(C)c1nc(OC)c(C#N)c(-c2ccccc2)c1C#N`, the Inhibition is given as 15.23%.

Take `CC(C)(C)OC(=O)Nc1ncccc1Br`: the Inhibition is given as 19.74%.

Consider `CNCc1cc2cc(OC)ccc2n1C.Cl`, for which the Inhibition is recorded as 8.64%.

On to `Cn1ccnc1C1C(C#N)=C(N)Oc2c1ccc1cccnc21` (stereo not given), for which the Inhibition is 9.74%.

Consider `COc1ccc2c(c1)cc(CN(C)C)n2C`, for which the Inhibition was found to be 9.15%.

Turning to `Cc1ccc(S(=O)(=O)N[C@H]2CC[C@H](O)CC2)cc1`, the Inhibition was found to be 11.86%.

Take `COc1ccc(C2C(C#N)=C(N)Oc3ccc4ccccc4c32)cc1` (stereo not given): the Inhibition is 8.69%.

As to `CCOC(=O)C1=C(C)OC(N)=C(C#N)C1c1ccncc1` (stereo not given), the Inhibition worked out at 10.54%.

Consider `Cl.NC1(C(=O)O)CC1c1ccccc1` (stereo not given), for which the Inhibition was 9.92%.

With `CC(=O)N1CC(=O)NC1=S`, the Inhibition is reported as 17.26%.

`Cn1ccnc1C1C2=C(CC(C)(C)CC2=O)Oc2nc3c(c(N)c21)CCC3` (stereo not given): the Inhibition was 9.18%.

On to `N#Cc1cc(C#N)c(N2CCC(O)CC2)nc1N`, for which the Inhibition is listed as -4.97%.

`N#Cc1c(-c2ccccc2)c2c(ccc3ccccc32)oc1=O`: the Inhibition is 13.16%.

As to `Cl.ClCCCN1CCCC1`, the Inhibition was 2.47%.

Turning to `N#C/C(=C\c1ccccc1)C(=O)c1ccccc1`, the Inhibition amounted to 5.05%.

Turning to `CCOC(=O)C1=C(C)OC(N)=C(C#N)C1c1ccc(OC)c(OC)c1` (stereo not given), the Inhibition turned out to be 9.11%.

`Cc1nc(NCc2ccccc2)c2cnn(-c3ccccc3)c2n1`: the Inhibition is recorded as 15.01%.

Turning to `C=CCNCc1cc2cc(OCCCC3CCN(Cc4ccccc4)CC3)ccc2[nH]1.O.O=C(O)C(=O)O.O=C(O)C(=O)O`, the Inhibition is -6.45%.

Regarding `C=CCNc1nc(N)c(C#N)cc1C#N`, the Inhibition is 12.19%.

For another experiment, the system named is Candida albicans. As to conditions: 32 ug/mL.
`COc1ccc2cc(C3C4=C(CC(C)(C)CC4=O)Oc4nc5c(c(N)c43)CCC5)c(Cl)nc2c1` (stereo not given): the Inhibition came out at 10.1%.

With `C#CCNc1nc(NCCCC2CCN(Cc3ccccc3)CC2)c(C#N)cc1C#N.Cl`, the Inhibition was found to be 1.71%.

`Cn1ccnc1C1c2ccc3cccnc3c2Oc2nc3c(c(N)c21)CCC3` (stereo not given): the Inhibition is 2.9%.

As to `CCOC(=O)C1=C(C)NC(N)=C(C#N)C1c1ccc(OC)cc1` (stereo not given), the Inhibition was determined as 5.45%.

As for `Cn1c(C(=O)N2CCOCC2)cc2cc(OCCCC3CCN(Cc4ccccc4)CC3)ccc21`, the Inhibition is 1.38%.

Turning to `CCOC(=O)c1cc2cc(OC)ccc2n1C`, the Inhibition stood at 0.11%.

In the case of `Cc1ccccc1-c1c(C=N)c(N)nc2c1S(=O)(=O)OC2(C)C`, the Inhibition is -0.01%.

Turning to `C#CCN(C)Cc1cc2cc(OCCC3CCN(Cc4ccccc4)CC3)ccc2n1C.Cl`, the Inhibition was determined as 3.09%.

As for `O=C(Cc1c[nH]c2ccccc12)NNCCc1ccccc1`, the Inhibition worked out at 1.99%.

Take `COC(=O)C(=Cc1ccccc1)NC(=O)c1ccccc1`: the Inhibition amounted to 0.5%.

For `NNC(=O)c1cc2ccccc2n1Cc1ccccc1`, the Inhibition is -0.41%.

For `C#CCN(C)c1nc(Cl)c(C#N)c(-c2ccccc2)c1C#N`, the Inhibition was found to be 11.2%.

On to `COc1cc(C2C(C#N)=C(N)Oc3c2ccc2ccccc32)ccc1O` (stereo not given), for which the Inhibition stood at 22.7%.

Consider `O=C(COc1ccc2ccccc2c1)NNCc1c[nH]c2ccccc12`, for which the Inhibition came to 3.01%.

As to `COc1ccc(C2C(C#N)=C(N)Oc3c2ccc2ccccc32)cc1` (stereo not given), the Inhibition worked out at 1.55%.

In the case of `Nc1n[nH]c2c1C(c1ccccc1)CC(=O)N2` (stereo not given), the Inhibition came out at 1.67%.

Regarding `Cl.N#Cc1cc(C#N)c(N2CCCC2)nc1Cl`, the Inhibition came out at 3.61%.

As to `COc1nc(N)c(C#N)cc1C#N`, the Inhibition was determined as 3.36%.

In the case of `O=C(NCc1ccccc1)c1cc2ccccc2[nH]1`, the Inhibition was -0.44%.

On to `COc1ccc(-c2cc(-c3ccccc3)c(C#N)c(N)n2)cc1`, for which the Inhibition was -5.4%.

`Cc1ccc2nc(Cl)c(/C=N/NCc3ccccc3)cc2c1`: the Inhibition worked out at 14.7%.

Consider `C#CCN(C)c1nc(OC)c(C#N)c(-c2ccccc2)c1C#N`, for which the Inhibition was determined as 4.58%.

`CC(C)(C)OC(=O)Nc1ncccc1Br`: the Inhibition turned out to be 1.17%.

For the compound `CNCc1cc2cc(OC)ccc2n1C.Cl`, the Inhibition was -1.26%.

For the compound `Cn1ccnc1C1C(C#N)=C(N)Oc2c1ccc1cccnc21` (stereo not given), the Inhibition stood at 0.91%.

As to `COc1ccc2c(c1)cc(CN(C)C)n2C`, the Inhibition was -0.31%.

For the compound `Cc1ccc(S(=O)(=O)N[C@H]2CC[C@H](O)CC2)cc1`, the Inhibition came out at 0.9%.

Turning to `COc1ccc(C2C(C#N)=C(N)Oc3ccc4ccccc4c32)cc1` (stereo not given), the Inhibition was 1.62%.

With `CCOC(=O)C1=C(C)OC(N)=C(C#N)C1c1ccncc1` (stereo not given), the Inhibition is -1.5%.

Consider `Cl.NC1(C(=O)O)CC1c1ccccc1` (stereo not given), for which the Inhibition came to 1.66%.

Take `CC(=O)N1CC(=O)NC1=S`: the Inhibition was 1.1%.

Take `Cn1ccnc1C1C2=C(CC(C)(C)CC2=O)Oc2nc3c(c(N)c21)CCC3` (stereo not given): the Inhibition is -1.44%.

For `N#Cc1cc(C#N)c(N2CCC(O)CC2)nc1N`, the Inhibition is 1.52%.

As to `N#Cc1c(-c2ccccc2)c2c(ccc3ccccc32)oc1=O`, the Inhibition worked out at 0.36%.

For `Cl.ClCCCN1CCCC1`, the Inhibition is 8.26%.

Consider `N#C/C(=C\c1ccccc1)C(=O)c1ccccc1`, for which the Inhibition was 4.89%.

With `CCOC(=O)C1=C(C)OC(N)=C(C#N)C1c1ccc(OC)c(OC)c1` (stereo not given), the Inhibition was found to be 3.32%.

As to `Cc1nc(NCc2ccccc2)c2cnn(-c3ccccc3)c2n1`, the Inhibition was -0.57%.

Take `C=CCNCc1cc2cc(OCCCC3CCN(Cc4ccccc4)CC3)ccc2[nH]1.O.O=C(O)C(=O)O.O=C(O)C(=O)O`: the Inhibition turned out to be 0.53%.

As for `C=CCNc1nc(N)c(C#N)cc1C#N`, the Inhibition was determined as 3.01%.

For the origin of these results see ChEMBL document CHEMBL4513135, “CO-ADD screening of IQOG CSIS (Spain) compounds”.
